Compound activity (PubChem)
LANA-H2A inh: blocks KSHV LANA binding to histone H2A/H2B | Q9QR71 | cell-free LANA-H2A/H2B peptide, fluorescence polarization | inhibition, % (concentration not given with the values) | actives 0.6% (n = 320,000) | AID 2629; in the data active = inhibition mostly above about 10%, no sharp cut-off; inactive = mostly below about 6.7%
GRK2 inh: blocks RNA aptamer binding to human GRK2 | actives 0.59% (n = 330,000) | P25098 | AID 488847 | bead flow cytometry, FAM-aptamer displacement from GRK2 | inhibition of aptamer binding, % at 10 µM;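 active = inhibition of aptamer binding above 40%, roughly 3 SD of noise, on plates passing a quality check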;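 also: median bead fluorescence of bound FAM aptamer so fluorescent compounds give negative values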
VLA-4 inh: inhibition in a human VLA-4 binding assay | actives 0.2% (n = 330,000) | AID 2557 | P13612 | inhibition, % (about 7 µM as worked out from the volumes in the protocol) | VLA-4 expressing cells, ligand binding flow cytometry
PKD1 inh: blocks activity of human protein kinase D1; Q15139; PKD1 kinase fluorescence polarization assay; inhibition, % (concentration not given with the values); actives 0.056% (n = 200,000)
HDAC3 inhib: human HDAC3 inhibition; recombinant HDAC3, fluorogenic peptide/trypsin coupled, fluorescence; inhibition, % at 8.3 µM; actives 0.15% (n = 320,000); AID 2718; in the data active = inhibition above about 26%, passing the limit was not always enough
DSG3 Ab inh: human desmoglein-3 autoantibody binding inhibition; P32926; DSG3-coupled beads, scFv-anti-DSG3-GFP binding, flow cytometry; stronger effect = lower value; binding (percent of control), % at 10 µM; actives 0.48% (n = 310,000);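 active = binding more than 3 SD below its plate's average and above zero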;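 also: hits lower antibody fragment binding to DSG3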
Target sequence (P32926 whole entry, looked up, the tested form may be a part): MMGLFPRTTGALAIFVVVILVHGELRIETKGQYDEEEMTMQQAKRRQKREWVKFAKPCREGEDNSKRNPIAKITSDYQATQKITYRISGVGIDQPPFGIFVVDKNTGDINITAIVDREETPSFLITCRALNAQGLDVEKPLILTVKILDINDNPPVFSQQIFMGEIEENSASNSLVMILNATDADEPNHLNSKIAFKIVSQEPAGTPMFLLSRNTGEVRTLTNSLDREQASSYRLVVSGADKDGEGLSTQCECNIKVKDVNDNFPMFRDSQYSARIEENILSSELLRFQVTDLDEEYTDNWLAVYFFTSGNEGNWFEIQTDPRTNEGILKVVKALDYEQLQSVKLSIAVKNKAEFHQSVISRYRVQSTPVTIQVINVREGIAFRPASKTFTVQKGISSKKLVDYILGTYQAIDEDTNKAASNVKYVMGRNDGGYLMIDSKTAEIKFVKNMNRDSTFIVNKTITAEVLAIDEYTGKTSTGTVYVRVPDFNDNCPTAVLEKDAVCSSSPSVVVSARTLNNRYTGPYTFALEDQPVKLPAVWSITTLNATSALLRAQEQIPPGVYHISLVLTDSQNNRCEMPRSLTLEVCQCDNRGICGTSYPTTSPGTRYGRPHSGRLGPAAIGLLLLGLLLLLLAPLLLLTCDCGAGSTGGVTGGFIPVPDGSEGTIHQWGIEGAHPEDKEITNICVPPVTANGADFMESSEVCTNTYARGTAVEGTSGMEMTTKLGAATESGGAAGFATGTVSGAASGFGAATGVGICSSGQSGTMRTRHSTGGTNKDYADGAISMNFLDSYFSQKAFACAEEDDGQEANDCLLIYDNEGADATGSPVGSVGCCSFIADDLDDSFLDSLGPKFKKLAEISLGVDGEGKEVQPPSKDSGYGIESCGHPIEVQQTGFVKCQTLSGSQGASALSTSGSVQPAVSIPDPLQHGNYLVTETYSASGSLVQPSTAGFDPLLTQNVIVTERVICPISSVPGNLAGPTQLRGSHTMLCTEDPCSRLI
GRK2 CP1: human GRK2 inhibition confirmation, cherry pick 1; actives 4% (n = 2,000); shares compounds with GRK2 inh; aptamer displacement, % at 10 µM; bead-bound GRK2, FAM-aptamer displacement, flow cytometry;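 active = aptamer displacement above 40%, near three times the noise of non-fluorescent compounds, on plates passing quality checks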;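 also: negative values mostly reflect intrinsic compound fluorescence rather than true enhancement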
Aptamer quench: counter-screen for GRK2 aptamer inhibitors: fluorescent aptamer quenchers. AID 504521. fluorescence change (kMESF span), kMESF (concentration not given with the values). shares compounds with GRK2 inh. 110 tested, under 10 active. Fluorescent RNA aptamer beads, quenching, flow cytometry; stronger effect = higher value;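 active = compounds whose bead fluorescence drops by more than 37 kMESF across the dose range, marking them as dye quenchers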
FAM quench CP1: counter-screen for GRK2 aptamer inhibitors: fluorescent aptamer quenchers. shares compounds with GRK2 inh. Carboxyfluorescein RNA aptamer on beads, flow cytometry quenching; stronger effect = lower value. fluorescence response (% of DMSO), % at 10 µM. 2,000 tested, under 10 active. AID 504580;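 active = compounds that quench the bead-bound fluorescent RNA probe, cutting fluorescence to under half of the solvent control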;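 also: counterscreen run without GRK2 so only probe quenching by compound is measured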
Aptamer quench 2: aptamer fluorescence quenching in GRK2 counter-screen dose response; shares compounds with GRK2 inh; change in fluorescence (kMESF span), kMESF (no concentration beside the values); 25 tested, under 10 active; Streptavidin beads, FAM-RNA aptamer fluorescence quenching, flow cytometry;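 active = compounds quenching the bead-bound labeled aptamer, with fluorescence dropping by more than 37 kMESF over the dose range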
FAM quench PS1: quenches fluorescent RNA aptamer, GRK2 hit artifact | Bead-bound FAM RNA aptamer fluorescence quenching, flow cytometry; stronger effect = lower value | 35 tested, under 10 active | shares compounds with GRK2 inh | fluorescence ratio to DMSO, % at 11.1 µM;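 active = compounds that dim the fluorescent label, raw bead signal shifting by over 33 units between lowest and highest dose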
Hits are given with their value; . = inactive; ? = inconclusive; / = no result given. This is a sample that favours compounds with a hit; in the whole collection about 1.8% have one here. Rule as the data show it, unless noted: active = inhibition above about 50%; inactive = the rest.

SMILES	LANA-H2A inh	GRK2 inh	VLA-4 inh	PKD1 inh	HDAC3 inhib	DSG3 Ab inh	GRK2 CP1	FAM quench CP1	others
CCOC(=O)/C(=N\Nc1ccccc1Cl)N1CCN(c2ccccc2OC)CC1	.	.	.	.	?	.	/	/
C[C@@H]1O[C@@H]1P(=O)(O)O	.	.	.	/	.	.	/	/
CNc1snc(C)c1C(=O)OCC(=O)c1ccc(Cl)cc1	.	51.0	.	/	.	/	.	.
COc1ccc(-c2csc(NC(=O)c3cccc(N4C(=O)CCC4=O)c3)n2)cc1C	.	.	.	/	.	.	/	/
Cc1ccc(CNC(=O)c2ccc(N3CCc4ccccc43)c([N+](=O)[O-])c2)cc1	.	.	.	.	.	.	.	.
S=C(Nc1ccccc1)Nc1ccc(Cl)cc1Cl	.	.	.	.	.	.	/	/
Cc1ccccc1-c1nc(CS(=O)(=O)CC(=O)NCCCN2CC(C)CC(C)C2)c(C)o1 (stereo unspecified)	.	.	.	/	.	.	/	/
Cc1ccc(/C=C2\SC(=S)N(C3CCS(=O)(=O)C3)C2=O)o1 (stereo unspecified)	.	43	.	.	.	.	.	.
O=C(c1ccoc1)N1CCN(c2cc(-c3cccc(F)c3)nc3cc(-c4cccc(Cl)c4)nn23)CC1	/	/	/	/	/	.	/	/
C/C(=N/Nc1ccc(C(=O)O)cc1)c1ccc(O)c(O)c1O	.	.	/	.	.	.	/	/
O=C1NC(=S)S/C1=C\c1ccc(SCc2ccccc2)o1	/	46.0	.	.	.	.	.	.
O=C(CCS(=O)(=O)c1ccc(Br)cc1)NC1CCCC1	.	80.0	.	.	.	.	61.2	.	Aptamer quench=.;Aptamer quench 2=.
COc1ccc(CCNC(=O)CCCn2c(=S)[nH]c3cc4c(cc3c2=O)OCO4)cc1OC	/	/	/	/	/	.	/	/
COc1ccc2c(c1)C(=O)N(c1ccc(C)cc1C)C(=O)C2(C)C	.	.	.	/	.	.	/	/
COC(=O)c1ccc(CSc2nnc(C)s2)cc1	.	.	.	.	.	.	/	/
COC(=O)c1cc(Cl)nc2ccccc12	.	87	.	.	.	/	.	.
C=C(C)C(=O)Nc1cccc(C2=NOC3(C2)C[C@@H](C(N)=O)N(C(=O)c2cc([N+](=O)[O-])cc([N+](=O)[O-])c2)C3)c1 (stereo partly specified)	.	79.0	.	/	.	.	57.1	.	Aptamer quench=.
Cc1c(OCc2ccccc2)cccc1OCc1ccccc1	.	/	/	.	.	.	/	/
CC(C)c1c(O)nc(SCc2ccc(F)cc2)[nH]c1=O	.	60	.	/	.	.	.	.
O=C(NCc1ccccc1Cl)c1cccc(NC2=NC3CS(=O)(=O)CC3S2)c1 (stereo unspecified)	.	.	.	/	.	.	.	.
O=C(Nc1cc(C(=O)N2CCOCC2)cc(C(=O)N2CCOCC2)c1)c1cc(F)c(F)cc1Cl	.	.	.	.	.	.	.	.
CCc1ccccc1NC(=O)CCS(=O)(=O)c1ccc(Br)cc1	.	57.0	.	/	.	.	.	.	Aptamer quench=.;Aptamer quench 2=.;FAM quench PS1=.
COc1cc2c(cc1OC)C(C)N(C(=O)C(NC(=O)c1ccccc1)C(C)C)CC2 (stereo unspecified)	.	.	.	/	.	.	/	/
